# In PubChem BioAssay (NCI):
# The panel holds about 79,000 compounds, 15% with a hit somewhere; the sample as a whole holds those more often. Calls of active or inactive are those of the source. Cut-off read from the data, not from the text of the source: active = growth inhibition above about 70%; inactive = the rest.
# Experiment: NCI Yeast Anticancer Drug Screen. Data for the mlh1 rad18 strain (AID 175)
# Settings: S. cerevisiae mlh1 rad18 strain growth inhibition; at 50.0 µM; stronger effect = higher value
# Procedure: Growth inhibition of yeast strains with defined genetic alterations is measured as a screen for potential anti-cancer activity. Selected strains with alterations in DNA damage repair or cell cycle control were exposed to compounds and growth inhibition was measured relative to vehicle treated controls. The strain used in this assay is mlh1 rad18
row,Structure (SMILES),growth inhibition
1,Oc1ccccc1C=NCCN=Cc1ccccc1O.[Zn+2],-17.9% (inactive)
2,CCC1(CC)C(=O)NC(=O)[N]([Sn]([CH3])([CH3])[N]2C(=O)NC(=O)C(CC)(CC)C2=O)C1=O,-26.1% (inactive)
3,CC1CCNC(C)C1 (stereo not given),8.6% (inactive)
4,CNC(=O)N1CN(c2ccccc2)C2(CCN(CCCC3(c4ccc(F)cc4)OCCO3)CC2)C1=O,1.05% (inactive)
5,COc1ccc(CC(N)c2nn[nH]n2)cc1 (stereo not given),-1.75% (inactive)
6,CN1CCN(c2cc3nsnc3c3nsnc23)CC1,18.1% (inactive)
7,O=[N+]([O-])C1(Cl)CCC(Cl)([N+](=O)[O-])CC1 (stereo not given),-18.3% (inactive)
8,CC1(C)OC2COC(CN=[N+]=[N-])C2O1 (stereo not given),-3.75% (inactive)
9,CCc1cc[c]([Sb](=[O])([OH])[OH])cc1,3.2% (inactive)
10,CC(O)c1ccc(Br)cc1 (stereo not given),16% (inactive)
11,CCOP(=O)(OCC)SC#N,16.1% (inactive)
12,O=C(Nc1c(O)[nH]c(=S)[nH]c1=O)c1ccccn1,-8.3% (inactive)
13,NC(=O)c1cc(N(CCBr)CCBr)c([N+](=O)[O-])cc1[N+](=O)[O-],9.3% (inactive)
14,CC(C)(O)[C@H]1[C@@H]2OC(=O)[C@H]1[C@]1(O)C[C@H]3OC34C(=O)O[C@H]2[C@@]41C (stereo not given in full) (tested in a mixture with another compound),-65.3% (inactive)
15,CCCC[N+]1(C)CCC(OC(=O)C(O)(c2ccccc2)C2CCCC2)C1 (stereo not given),-5.5% (inactive)
16,O=[N+]([O-])c1ccc2sc3ccccc3c2c1,58.8% (inactive)
17,COc1ccc(C(CC(=O)O)CC(=O)c2ccc(N(CCCl)CCCl)cc2)cc1 (stereo not given),68.5% (inactive)
18,Cc1cc(C)c(CCN(C)C)c(C)c1C,23.4% (inactive)
19,CCOC(=O)C(Cc1c[nH]c2ccccc12)NC(=O)/C=C/N(CCCl)CCCl (stereo not given),22.2% (inactive)
20,OC[C@@H](O)[C@@H](O)CO,10.1% (inactive)

row,Structure (SMILES),growth inhibition
1,CCC(C)OP(=S)(S)OC(C)CC.[Zn+2] (stereo not given),-5.95% (inactive)
2,COc1ccc2[nH]cc(/C=C\[N+](=O)[O-])c2c1,13.8% (inactive)
3,Cc1ccc(O)cc1C,7.95% (inactive)
4,CCOP(=O)(OCC)/C(C#N)=C/c1nccn1C,-34.4% (inactive)
5,COc1ccc2c(c1OC(C)=O)-c1cc(OC(C)=O)cc3c1C(C2)N(C(=O)CN(CCCl)CCCl)CC3 (stereo not given),-6.6% (inactive)
6,Cc1ccccc1-n1c(/C=C\c2ccccn2)nc2ccccc2c1=O,23.6% (inactive)
7,COc1ccc2c(c1OC)C[N+]1(C)CCc3cc4c(cc3C1=C2)OCO4 (stereo not given),-2% (inactive)
8,COc1ccc(C)cc1C(=O)C[n+]1ccc2ccccc2c1,0.15% (inactive)
9,O=C(COc1ccc(Cl)c(Cl)c1)Nc1ccccc1S(=O)(=O)F,21.4% (inactive)
10,O=C(O)c1ccccc1N(CCO)CCCl,-22.8% (inactive)
11,COc1ccc2c3c1OC1C(O)C=CC4C(C2)N(N=O)CCC341 (stereo not given),21.7% (inactive)
12,O=[As]c1ccc2c(c1)NC(O)=CO2 (stereo not given),32.5% (inactive)
13,O=C(O)C1C2Cc3ccccc3C1c1ccccc12 (stereo not given),-10% (inactive)
14,FC(F)(F)C(OP(OC(C(F)(F)F)C(F)(F)F)OC(C(F)(F)F)C(F)(F)F)C(F)(F)F,28.1% (inactive)
15,O=S1(F)=NP(N2CC2)(N2CC2)=NP(N2CC2)(N2CC2)=N1 (stereo not given),-39.9% (inactive)
16,O=C(c1ccccc1)c1ccc2n[se]nc2c1,25.5% (inactive)
17,CC(C)COC(=O)Cc1ccccc1,25.4% (inactive)
18,O=C1NC2NC3NC(=O)NC3NC2N1 (stereo not given),-24.4% (inactive)
19,S=P(C1CCCCC1)(C1CCCCC1)C(c1cccnc1)N1CCCC1 (stereo not given),14.1% (inactive)
20,CN(C)C(=O)O/N=C(\c1ccccc1)C(F)(F)F,30.6% (inactive)
